High-throughput results deposited in PubChem BioAssay by National Center for Advancing Translational Sciences (NCATS).
A selection: hits, their analogues and other compounds. The true share with any hit is near 21%.
Sm TGR inh: S. mansoni TGR enzyme inhibition | Potency, µM (titrated, usually from 114 µM), hits mostly inhibitors | purified TGR, DTNB reduction, TNB absorbance 405 nm | AID 485364 | Q962Y6 | hit rate 3% among 360,000; note: nearly all actives have a fitted effect of over 60% in size
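First, TGR (20 nM dispensed) and NADPH were mixed with compound. Second, a 15 min room-temperature incubation followed. Third, further NADPH and then DTNB were added to start the reaction. Finally, TNB absorbance was monitored kinetically.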
NS1 inh: inhibitors of influenza NS1 protein function. Potency, µM (doses to about 46.1 µM). hit rate 0.4% among 270,000; calls by dose curve; note: actives are rising curves; nearly all actives have a fitted effect of over 50% in size
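Recovery from NS1-induced slow growth read by OD600 in budding yeast switched to galactose assay medium (pH 6.0, -URA) at 1:100 dilution. Compound 23 nl per well; the matching strain lacking NS1 serves as control.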
Pf growth 48h: P. falciparum growth inhibition at 48 hours (one generation); P. falciparum luciferase growth in erythrocytes, 48 h; Potency, µM (doses to about 28.7 µM), most hits filed as inhibitors; hit rate 5.9% among 310,000; AID 504832
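Compounds are pin-transferred into medium, infected erythrocytes (2% hematocrit, 0.1% parasitemia final) are added, and plates sit one parasite generation at 37 C in 5% CO2. Detection reagent is then added and luminescence measured.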
Shiga inhibitor: blocks Shiga toxin action in Vero cells | Vero cells, Shiga toxin protein synthesis inhibition reporter | inhibition, % at 38.7 µM | hit rate 9.2% among 290,000 | AID 2315; in the data active = inhibition mostly above about 28%, no sharp cut-off; inactive = mostly below about 43%
Pf growth 96h: P. falciparum growth inhibition at 96 hours; P. falciparum luciferase reporter growth, 96 h; Potency, µM (doses to about 28.7 µM), most hits filed as inhibitors; hit rate 6.9% among 320,000; AID 504834
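P. falciparum expressing integrated firefly luciferase, in erythrocytes at 2% hematocrit, 0.05% parasitemia, incubated with compounds 96 h at 37 C, 5% CO2. Growth inhibition read as loss of luminescence; two-generation exposure targets delayed-death apicoplast inhibitors.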
CHX counter: counter-screen hit for Shiga toxin inhibitors, cycloheximide; cell reporter, cycloheximide protein synthesis inhibition counterscreen; hit rate 12% among 300,000; max response, %; in the data active = max response mostly above about 13%, no sharp cut-off; inactive = mostly below about 14%; note: read at 38.3 µM for the half of the compounds with a filed dose
Of the large screens only hits and unclear results are named; the others gave an inactive call. Unless noted, calls come from the whole dose curve; as a rule, active = well fitted curve in the direction sought with a large enough effect; inconclusive = small, poorly fitted or top-dose-only effect, or another doubt; inactive = no such curve, though single readings can be large; an effect the other way counts as inactive or inconclusive.

O=C(N/N=C\c1ccccc1F)c1ccc(-c2ccccc2)cc1	CHX counter 35.8
COc1ccc(C(=O)N/N=C(\C)c2ccc3c(c2)C2C=CCC2C(c2ccccc2)N3)cc1 (stereo unspecified)	Sm TGR inh 10µM, Pf growth 48h 1µM, CHX counter 20
CC(=O)c1cccc(Nc2ccc3cc(S(=O)(=O)N4CCCC4)ccc3n2)c1	none (no result: NS1 inh, Pf growth 48h, Shiga inhibitor, Pf growth 96h, CHX counter)
COc1ccc(NC(=O)CSc2nc3nc(C)c(Cc4ccc(C)cc4)c(C)n3n2)cc1OC	none (no result: NS1 inh, Pf growth 48h, Shiga inhibitor, Pf growth 96h, CHX counter)
C/C(=C\c1cc2ccccc2o1)C1Nc2cccc3cccc(c23)N1	Sm TGR inh 13µM, Pf growth 96h inconclusive (no result: NS1 inh, Shiga inhibitor, CHX counter)
COc1cccc(CNC(=O)C(Cc2ccccc2)NS(=O)(=O)c2ccc3c(c2)CCN3C(C)=O)c1 (stereo unspecified)	none (no result: NS1 inh, Pf growth 48h, Shiga inhibitor, Pf growth 96h, CHX counter)
CC(=O)Nc1ccc(/C(C)=N/NS(=O)(=O)c2ccc(C)cc2)cc1	Pf growth 96h inconclusive
O=C(c1ccc2c(c1)N(Cc1ccc(Cl)cc1)C(=O)c1ccccc1S2=O)N1CCOCC1 (stereo unspecified)	none (no result: NS1 inh, Pf growth 48h, Shiga inhibitor, Pf growth 96h, CHX counter)
CCOc1ccccc1/C=C/c1onc(C)c1S(=O)(=O)N1CCC(C(=O)NC(C)(C)C)CC1	NS1 inh inconclusive, Pf growth 48h 14.7µM
CCN(CC)CCCNC(=O)c1cc(-c2ccc3c(c2)OCO3)on1	none
COc1ccc(/C=N/NC(=O)c2cccc(NC(C)=O)c2)c(OC)c1	Pf growth 96h inconclusive (no result: NS1 inh)
COc1ccc(CNS(=O)(=O)c2ccc(-c3cc(C(F)(F)F)on3)s2)cc1OC	none (no result: NS1 inh, Pf growth 48h, Shiga inhibitor, Pf growth 96h, CHX counter)
COc1cccc(/C=N/NC(=O)c2[nH]c(C)c(C(=O)N/N=C/c3cccc(OC)c3O)c2C)c1O	Pf growth 48h 9.28µM, CHX counter 39.6 (no result: Pf growth 96h)
CCOC(=O)c1nc(NCc2ccccc2)sc1C	Shiga inhibitor 89, CHX counter 63
COc1ccc(NC2CCCN(C(=O)Cn3ccc(C)n3)C2)cc1OC (stereo unspecified)	Pf growth 96h 5.2µM
CC1CCN(S(=O)(=O)c2ccc3c(ccc(=O)n3CC(=O)NCc3ccccc3)c2)CC1	none (no result: NS1 inh, Pf growth 48h, Shiga inhibitor, Pf growth 96h, CHX counter)
CN(C)CCCn1c(-c2ccccc2)nc(=S)c2c1CCCC2	Sm TGR inh 44.7µM
COc1ccc(C=C2C(=O)OC(C)(C)OC2=O)cc1OC	Pf growth 96h inconclusive
OCC#CCSc1nnc(-c2ccncc2)o1	Sm TGR inh inconclusive, Pf growth 96h 0.29µM
c1ccc(CCNc2cnccn2)cc1	Shiga inhibitor 34, CHX counter 18 (no result: Pf growth 48h)
C/C(=C\C(=O)O)C12CC3CC(CC(C3)C1)C2	none (no result: Pf growth 96h)
CSC1=N/C(=C\c2ccc(F)cc2)C(=O)S1	Pf growth 96h inconclusive
Cc1ccc(CN2CCNC(=O)C2CC(=O)NCC(F)(F)F)o1 (stereo unspecified)	Sm TGR inh 40µM
O=C(Nc1cccc(Cl)c1)N1Cc2ccccc2Oc2ncccc21	none (no result: NS1 inh, Pf growth 48h, Shiga inhibitor, Pf growth 96h, CHX counter)
CCCCc1nc2cc(C(=O)N(C)C(C)c3ccccn3)ccc2o1 (stereo unspecified)	Shiga inhibitor 30, CHX counter 23
Nc1ccccc1C(=O)NCC1(c2ccccc2)CCCC1	none
COC(=O)c1c(N2C(=O)CC(Sc3ccccc3C(=O)O)C2=O)sc(C)c1C (stereo unspecified)	Sm TGR inh 4.47µM, Pf growth 48h inconclusive
COc1ccc2[nH]c(C)c(C(=O)CN(C)CC3OCCO3)c2c1	Sm TGR inh 25µM
Cc1ccnc2ccc(P(=O)(c3ccccc3)c3ccccc3)cc12	Pf growth 48h inconclusive, Pf growth 96h inconclusive (no result: Sm TGR inh)
Cc1noc(NC(=O)c2ccccc2C(F)(F)F)c1C#N	none (no result: Sm TGR inh)
O=S(=O)(c1ccc2nc(Nc3ccccc3)ccc2c1)N1CCCCC1	Pf growth 48h 10µM, Pf growth 96h inconclusive, CHX counter 14
C/C(=N\NC(=O)c1cc(Cl)ccc1O)c1ccc(Br)s1	none
O=C(COC(=O)CC1Sc2ccccc2NC1=O)NCc1ccccc1 (stereo unspecified)	Pf growth 48h 13.1µM, Pf growth 96h inconclusive (no result: NS1 inh, Shiga inhibitor, CHX counter)
CN1/C(=C/c2cc[n+](C)c3ccccc23)C=Cc2ccccc21	Pf growth 48h inconclusive (no result: NS1 inh)
CC(C)CNCCc1ccccn1	none (no result: Sm TGR inh, Pf growth 48h, Shiga inhibitor, Pf growth 96h, CHX counter)
COc1ccc(N2CCN(C(=O)Cn3c(=O)[nH]c4ccccc4c3=O)CC2)cc1	Sm TGR inh inconclusive, Pf growth 96h 10µM (no result: NS1 inh)
CC(C)Nc1oc(-c2cccc3ccccc23)nc1C#N	Pf growth 48h inconclusive, Shiga inhibitor 84, CHX counter 30
CCOc1ccc(S(=O)(=O)NC(C)(C)C)cc1-c1nc2c(C(C)(C)C)nn(C)c2c(=O)[nH]1	Pf growth 48h 4.65µM
COc1cc2c(cc1OC)C(c1ccccc1O)NCC2 (stereo unspecified)	Pf growth 48h inconclusive, Pf growth 96h inconclusive
Cc1ccc(S(=O)(=O)N(C)/N=C/c2ccc(N(C)C)cc2)cc1	Shiga inhibitor 69.6, CHX counter 56.7 (no result: Pf growth 48h)
CSc1nc(C)cc(Oc2ccc(=O)[nH]n2)n1	none (no result: NS1 inh)
COC(=O)c1ccc(NC(=O)CN(c2ccc(C)cc2)S(=O)(=O)c2c(C)nn(C)c2C)cc1	Pf growth 96h inconclusive (no result: Pf growth 48h)
COc1ccc(S(=O)(=O)N2CCOC2CNC(=O)C(=O)NCCc2ccc(OC)c(OC)c2)cc1C (stereo unspecified)	Pf growth 96h inconclusive
CC(=O)c1sc2c(c1N)c(=O)[nH]c(=O)n2-c1ccccc1	Pf growth 48h inconclusive
C=CCn1c(N)c(C(=O)OCCC)c2nc3ccccc3nc21	Sm TGR inh inconclusive, Pf growth 96h inconclusive
NC(N)=N/N=C/c1cccc(Cl)c1Cl	Pf growth 48h 1.7µM, Pf growth 96h 2.1µM
COc1ccc(-n2c(Cc3cccn3C)nnc2SCC(=O)NC2CCCC2)cc1	Sm TGR inh inconclusive
CCOc1cccc(-c2cc(C(=O)Nc3ccon3)c3ccccc3n2)c1	Pf growth 48h 2.08µM
CC(C)c1ccc(OCC(=O)NC2=NCCS2)cc1	Shiga inhibitor 98, CHX counter 69 (no result: NS1 inh)
CCOc1ccc(N2C(=O)CC(N(CCc3ccc(S(N)(=O)=O)cc3)C(C)=O)C2=O)cc1 (stereo unspecified)	Pf growth 48h 3.7µM
O=[N+]([O-])c1cccc(NC(=S)N2CCCC2)c1	Pf growth 96h inconclusive
O=C(CCCCCn1c(=S)[nH]c2cc3c(cc2c1=O)OCO3)N1CCN(Cc2ccccc2)CC1	Pf growth 48h 11.7µM
CC(OC(=O)C1CCCC1)C(=O)Nc1ccc(S(N)(=O)=O)cc1 (stereo unspecified)	none (no result: NS1 inh, Shiga inhibitor, CHX counter)
Cc1cc(/C=C2\C(=O)NC(=O)N(c3ccc(Br)cc3)C2=O)c(C)n1-c1cc(C(=O)O)cc(C(=O)O)c1	Sm TGR inh 8.9µM
Cc1ccc(C(=O)Nc2ccc(C(=O)/C=C/c3cccs3)cc2)cc1	Shiga inhibitor 73, CHX counter 52
